Measured values reported in PubChem BioAssay (NCATS).
Results filed as inconclusive are left out. Where a call stands in place of a potency, no number is given. Activity calls are given as the source filed them. Calls come from the whole dose curve; as a rule, active = well fitted cell-killing curve with a large enough effect; inconclusive = small, poorly fitted or top-dose-only effect, or effect the other way; inactive = no such curve, though single readings can be large or run the other way.

Tests used:
[1] = Quantitative High-Throughput drug screen in 47 multiple myeloma cell lines against the NCATS MIPE library collection: XG1_PLB cell viability assay (AID 1919866); note: nearly all actives have a fitted effect of over 35% in size
How it was run: (§1)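 Viability after 48 h drug exposure was measured as ATP-dependent luminescence. Cells, 500 per well, sat at 37 °C under 5% CO2; DMSO wells set 100%, media-only wells 0%.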

[2] = Quantitative High-Throughput drug screen in 47 multiple myeloma cell lines against the NCATS MIPE library collection: PE2_PLB cell viability assay (AID 1919869); note: nearly all actives have a fitted effect of over 35% in size
How it was run: as §1

[3] = Quantitative High-Throughput drug screen in 47 multiple myeloma cell lines against the NCATS MIPE library collection: PCM6_Riken cell viability assay (AID 1919870); note: nearly all actives have a fitted effect of over 30% in size
How it was run: as §1

[4] = Quantitative High-Throughput drug screen in 47 multiple myeloma cell lines against the NCATS MIPE library collection: RPMI8226_ATCC cell viability assay (AID 1919871); note: nearly all actives have a fitted effect of over 30% in size
How it was run: as §1

[5] = Quantitative High-Throughput drug screen in 47 multiple myeloma cell lines against the NCATS MIPE library collection: OPM2_DSMZ cell viability assay (AID 1919872); note: nearly all actives have a fitted effect of over 30% in size
How it was run: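 Primary qHTS used for cherry-picking: cells at 500/well, library compounds for 48 h (37C, 5% CO2), luminescent ATP assay.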

[6] = Quantitative High-Throughput drug screen in 47 multiple myeloma cell lines against the NCATS MIPE library collection: KMS11_JCRBsus cell viability assay (AID 1919873); note: nearly all actives have a fitted effect of over 50% in size
How it was run: as §1

[7] = Quantitative High-Throughput drug screen in 47 multiple myeloma cell lines against the NCATS MIPE library collection: KMS28BM_JCRB cell viability assay (AID 1919874); note: nearly all actives have a fitted effect of over 35% in size
How it was run: as §1

[8] = Quantitative High-Throughput drug screen in 47 multiple myeloma cell lines against the NCATS MIPE library collection: UTMC2_PLB cell viability assay (AID 1919868); note: nearly all actives have a fitted effect of over 55% in size
How it was run: as §1

[9] = Quantitative High-Throughput drug screen in 47 multiple myeloma cell lines against the NCATS MIPE library collection: VP6_DJ cell viability assay (AID 1919867); note: nearly all actives have a fitted effect of over 40% in size
How it was run: as §1
Potency is the fitted concentration of half-maximal effect.

Row | SMILES | Potency [1] | Potency [2] | Potency [3] | Potency [4] | Potency [5] | Potency [6] | Potency [7] | Potency [8] | Potency [9]
1 | CC1Cc2ccccc2N1NC(=O)c1ccc(Cl)c(S(N)(=O)=O)c1 (centres undefined) | inactive | inactive | inactive | inactive | inactive | inactive | 1.05 µM (active) |  | 
2 | NS(=O)(=O)c1cc(C(=O)O)c(NCc2ccco2)cc1Cl | inactive | inactive | inactive | inactive | inactive |  |  |  | 
3 | O=C1NC(=O)C(c2ccccc2[N+](=O)[O-])=C1Nc1ccc(O)c(Cl)c1 | 8.33 µM (active) |  | 18.7 µM (active) |  | inactive |  |  | inactive | 
4 | Nc1ccc(S(N)(=O)=O)cc1 | inactive | inactive |  | inactive | inactive |  | inactive | inactive | 
5 | CNC[C@H](O)c1ccc(O)c(O)c1 | inactive |  | inactive | 42.9 µM (active) | 13.6 µM (active) | 19.1 µM (active) | 21.5 µM (active) |  | 
6 | CCCOc1ccc2nc(NC(=O)OC)[nH]c2c1 | inactive | 46.9 nM (active) |  |  | 0.0105 µM (active) |  |  | 20.9 nM (active) | 
7 | CNC[C@@H](O)[C@@H](O)[C@H](O)[C@H](O)CO | inactive |  | inactive | inactive | inactive |  | inactive |  | 
8 | CN1C(C(=O)Nc2ccccn2)=C(O)c2sccc2S1(=O)=O | inactive | inactive | inactive | inactive | inactive |  |  |  | 
9 | Cc1cc(=O)oc2cc(O)ccc12 | inactive | inactive |  | inactive | inactive | inactive | inactive |  | 
10 | CN1CCC(=C2c3ccccc3CCc3sccc32)CC1 | 18.7 µM (active) | inactive |  | 16.6 µM (active) | inactive |  | 10.5 µM (active) |  | 
11 | CS(=O)(=O)OCCCCOS(C)(=O)=O | inactive | inactive |  |  | inactive |  | inactive |  | 
12 | CC1=C(C(=O)O)N2C(=O)[C@@H](NC(=O)[C@H](N)C3=CCC=CC3)[C@H]2SC1 | inactive | inactive |  | inactive | inactive | inactive | inactive |  | 
13 | CCC[C@@H]1C[C@@H](C(=O)N[C@@H]([C@H]2O[C@H](SC)[C@H](O)[C@@H](O)[C@H]2O)[C@@H](C)O)N(C)C1 | inactive |  |  |  | inactive |  |  | 16.6 nM (active) | 
14 | Clc1ccc2c(N3CCN(CCCN4CCN(c5ccnc6cc(Cl)ccc56)CC4)CC3)ccnc2c1 | inactive | inactive |  |  | inactive | inactive | inactive | inactive | 
15 | O=c1c(O)c(-c2ccc(O)cc2O)oc2cc(O)cc(O)c12 | 0.833 µM (active) |  | inactive | inactive | inactive |  | inactive |  | 
16 | NC(=O)Cc1cccc(C(=O)c2ccccc2)c1N | inactive |  | inactive | inactive |  |  | inactive |  | 
17 | Cc1cccc(C#Cc2ccccc2)n1 | 14.8 µM (active) |  | inactive | 3.72 µM (active) | inactive |  | inactive |  | 
18 | Cc1cccc(-c2[nH]ncc2-c2ccc3ncccc3n2)n1 |  |  |  | inactive | inactive |  |  |  | inactive
19 | O=C1CCc2ccc(OCCCCN3CCN(c4cccc(Cl)c4Cl)CC3)cc2N1 | 23.5 µM (active) |  |  |  | inactive |  | inactive |  | 
20 | CC(C)[N+]1(C)[C@@H]2CC[C@H]1CC(OC(=O)C(CO)c1ccccc1)C2 (some centres undefined) |  | inactive |  | inactive | inactive | 7.43 µM (active) | 8.33 µM (active) |  | 14.8 µM (active)
21 | COC(=O)N[C@H](C(=O)N[C@@H](Cc1ccccc1)[C@@H](O)CN(Cc1ccc(-c2ccccn2)cc1)NC(=O)[C@@H](NC(=O)OC)C(C)(C)C)C(C)(C)C |  | inactive | 9.35 µM (active) | inactive | inactive |  |  |  | 20.9 µM (active)
22 | C[C@]12CCC(=O)C=C1CC[C@@H]1[C@H]2[C@@H](O)C[C@@]2(C)[C@H]1CC[C@]2(O)C(=O)CO |  | inactive |  | 0.418 µM (active) | inactive | 0.187 µM (active) | inactive |  | 14.8 µM (active)
